The results in this text go back to PubChem BioAssay (NCATS).

Assay [1] deals with Cellular tumor antigen p53 (Homo sapiens) (UniProt P04637). The experiment in a line: Primary qHTS for small molecule compounds that upregulate eGFP-tagged delta133p53alpha (in N-terminal) cells. (AID 2060322).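 For activation: series mostly up to about 56 µM; 0% = DMSO vehicle and 100% = reference activator.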 Note: nearly all actives have a fitted effect of over 75% in size. Note: potency is the fitted concentration of half-maximal effect. Conditions: NCI-H358 eGFP-delta133p53alpha fluorescence, 24 h; activation: hits give high values. Put shortly: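 NCI-H358 cells pre-induced 24 h with 10 ng/ml doxycycline to express N-terminal eGFP-delta133p53alpha, then dosed 24 h at 37C without doxycycline; fixed, Hoechst-stained, GFP intensity by laser scanning cytometry, normalized to DMSO (0%) and 57.5 uM 5-azacytidine (100%).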

The target in assay [2] is Aldehyde dehydrogenase, mitochondrial (Homo sapiens) (UniProt P05091). Description: qHTS for Inhibitors of the Aldehyde Dehydrogenase Family (ALDH2) Primary screen (AID 2061308).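 Note: plate controls were vehicle for no effect and reference inhibitor for full effect; nearly all actives have a fitted effect of over 55% in size.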
Assay [3] has as its target Retinaldehyde dehydrogenase 3 (Homo sapiens) (UniProt P47895). Description: qHTS for Inhibitors of the Aldehyde Dehydrogenase Family (ALDH1A3) Validation screen (AID 2061312). Note: % is set by controls: 0 for no effect and ±100 for the full control effect; nearly all actives have a fitted effect of over 45% in size.
Assay [4] shares this target. Description: qHTS for Inhibitors of the Aldehyde Dehydrogenase Family (ALDH1A3) Primary screen (AID 2061315).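 Note: plate controls were DMSO vehicle for no effect and reference inhibitor for full effect.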
A short description of assay [5]: BET inhibitor-based combinations targeting novel dependencies in MECOM-rearranged (r) AML: SET-2 cell line (AID 2202231). Note: potency is the fitted concentration of half-maximal effect; nearly all actives have a fitted effect of over 35% in size. Conditions: SET-2 AML cells viability, CellTiter-Glo luminescence, 48 h; viability: hits give low values, concentration not given here. In outline:
(§1)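 Viability of cells (500 per well) is scored by luminescent CellTiter-Glo at 48 hr post-dosing. Eleven-point titrations are normalized to DMSO and empty controls and reduced to AUC values.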

The nature of assay [6]: BET inhibitor-based combinations targeting novel dependencies in MECOM-rearranged (r) AML: OCI-AML3 cell line (AID 2202232). Note: potency is the fitted concentration of half-maximal effect; nearly all actives have a fitted effect of over 35% in size. To be noted: Potency: OCI-AML3 viability. Put shortly: as §1
The nature of assay [7]: BET inhibitor-based combinations targeting novel dependencies in MECOM-rearranged (r) AML: MV-4-11 cell line (AID 2202233). Note: potency is the fitted concentration of half-maximal effect; nearly all actives have a fitted effect of over 45% in size. In outline: (§2)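 Using pin-tool transfer, drugs were added in 11 doses to cells (500/well), incubated 48 hr, and assessed with CellTiter-Glo. Z-AUC is a mean-centring transformation applied separately to each screened line.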
Assay [8] is described as follows: BET inhibitor-based combinations targeting novel dependencies in MECOM-rearranged (r) AML: HNT-34 cell line (AID 2202234). Note: potency is the fitted concentration of half-maximal effect; nearly all actives have a fitted effect of over 35% in size. In outline:
as §2

Assay [9] in a line: BET inhibitor-based combinations targeting novel dependencies in MECOM-rearranged (r) AML: UCSD-AML1 cell line (AID 2202235). Note: potency is the fitted concentration of half-maximal effect; nearly all actives have a fitted effect of over 40% in size. In outline:
as §2

A short description of assay [10]: BET inhibitor-based combinations targeting novel dependencies in MECOM-rearranged (r) AML: AML-191 cell line (AID 2202236; note: potency is the fitted concentration of half-maximal effect; nearly all actives have a fitted effect of over 35% in size). Put shortly: as §1
A short description of assay [11]: BET inhibitor-based combinations targeting novel dependencies in MECOM-rearranged (r) AML: AML-194 cell line (AID 2202237; note: potency is the fitted concentration of half-maximal effect; nearly all actives have a fitted effect of over 40% in size). In outline:
as §1

Each structure is given as a SMILES string. “And” between values parts separate entries of the source, which are not always exact repeats. Equal entries are not always repeated. Results filed as inconclusive are left out. Values without a mark were called inactive. The source made the active and inactive calls. Calls come from the whole dose curve; as a rule, active = well fitted curve in the direction sought with a large enough effect; inconclusive = small, poorly fitted or top-dose-only effect, or another doubt; inactive = no such curve, though single readings can be large; an effect the other way counts as inactive or inconclusive.

Sequence of Cellular tumor antigen p53 (Homo sapiens) (P04637 whole entry, looked up): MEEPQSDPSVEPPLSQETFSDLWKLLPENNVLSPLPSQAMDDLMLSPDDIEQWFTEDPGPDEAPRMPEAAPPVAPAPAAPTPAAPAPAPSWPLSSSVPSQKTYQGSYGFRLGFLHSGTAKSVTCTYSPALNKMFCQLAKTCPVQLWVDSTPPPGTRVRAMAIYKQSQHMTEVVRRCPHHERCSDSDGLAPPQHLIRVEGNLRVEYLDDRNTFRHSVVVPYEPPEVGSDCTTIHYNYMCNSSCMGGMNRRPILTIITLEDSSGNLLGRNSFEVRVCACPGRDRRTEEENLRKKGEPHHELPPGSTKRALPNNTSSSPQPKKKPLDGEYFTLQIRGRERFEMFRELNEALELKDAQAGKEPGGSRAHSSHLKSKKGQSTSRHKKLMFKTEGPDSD

Take `c1ccc(C(OC2CCN(CCCc3nn[nH]n3)CC2)c2ccccc2)cc1`: the activation in assay [1] was -4.77%. In addition, the Potency result in [2], in assay [3] and in assay [4] was “inactive” in each case.

`CCCCNc1ncc2c(-c3ccc(CN4CCN(C)CC4)cc3)cn(C3CCC(O)CC3)c2n1` (centres undefined): the Potency in [1] was 21.3 µM (active); in assay [5] it was 14.8 µM (active) and 11.8 µM (active); in [6], 6.61 µM (active) and 4.68 µM (active); in assay [7] it was 59 nM (active) and 93.4 nM (active); in [8], 1.05 µM (active) and 1.18 µM (active); in [9], 4.17 µM (active) and 3.32 µM (active). Moreover, the Potency in [10] was 833 nM (active) and 1.18 µM (active). Besides, the Potency result in assay [2], in [3] and in assay [4] was “inactive” throughout.

For the compound `CC(C)C[C@H](NC(=O)[C@H](Cc1ccccc1)NC(=O)c1cnccn1)B(O)O`, the Potency was 968 nM (active) and 379 nM (active) in assay [1]; 16.6 nM (active) in [5]; 10.5 nM (active) in assay [6]; 13.2 nM (active) in assay [7]; 14.8 nM (active) in assay [8]; 18.6 nM (active) in assay [9]. Moreover, the figures for the Potency in assay [10] and in [11] were 18.6 nM (active) and 0.0209 µM (active), respectively. Further, the Potency entry in [2], in assay [3] and in assay [4] was “inactive” throughout.

On to `FC(F)(F)c1ccccc1-c1cc(C(F)(F)F)c2nc(C3=NOC4(CCCCC4)C3)[nH]c2c1`, for which the activation in assay [1] is 15.3%. Further, the Potency entry in assay [2], in assay [3] and in [4] was “inactive” each time.

`Cc1ccc(C2(C(=O)N3CCC(n4nc(-c5ccccc5)oc4=O)CC3)CC2)cc1`: in assay [1], the activation is -1.91%. The Potency result in assay [2], in [3] and in [4] was “inactive” in each case.

For the compound `Fc1ccc2[nH]ccc2c1-c1nc(N2CCOCC2)c2sc(CN3CCN(CC4CC4)CC3)cc2n1`, the activation in assay [1] was 22%. For the same compound, the Potency entry in assay [2], in assay [3] and in assay [4] was “inactive” each time. The Potency in [5] is 23500 nM (active); in assay [6], 11800 nM (active); in [7], 14800 nM (active); in [8], 18600 nM (active); in [9] it was 16600 nM (active); in assay [10] it was 10500 nM (active). Moreover, the Potency in assay [11] is 8.33 µM (active).
